Data: PubChem BioAssay AID1159580 (chemical genetic matrix, 2015)
Several values for one entry are separate records, joined by “and”; a condition that tells them apart may be missing. Equal entries are not always repeated. Among all 5,500 compounds or so, about 2,000 (36%) were called active. Not shown: some 18% with an inconclusive outcome. Cut-off read from the data, not from the text of the source: active = normalized growth mostly below about 0.91 (no sharp cut-off); inconclusive = no clear call, values can overlap the other calls; inactive = mostly above about 0.92. This is one part of the list.

Test: chemical genetic growth profiling, strain panel (AID 1159580);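 note: tested at 20 µM; growth read once vehicle control cultures reached saturation at 30 °C; 1 = growth at the plate median or of vehicle wells; lower values mean less growth of the strain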
Conditions: S. cerevisiae deletion strains, growth OD

Measured: normalized growth

CCOc1ccc(Cc2nccc3cc(OCC)c(OCC)cc23)cc1OCC
inactive: locus YAL013W, strain DEP1, active compounds read low 0.976 | locus YAL021C, strain ccr4, active compounds read low 0.946 | locus YAL026C, strain drs2, active compounds read low 0.974 | locus YAL030W, strain snc1, active compounds read low 0.99 | locus YBL061C, strain skt5, active compounds read low 0.968 | locus YBR009C, strain hhf1, active compounds read low 0.975 | locus YBR021W, strain FUR4, active compounds read low 0.961 | locus YBR023C, strain chs3, active compounds read low 0.974 | locus YBR171W, strain sec66, active compounds read low 0.965 | locus YBR229C, strain ROT2, active compounds read low 0.969 | locus YBR231C, strain swc5, active compounds read low 0.998 | locus YBR279W, strain paf1, active compounds read low 0.989 | locus YCL011C, strain gbp2, active compounds read low 0.993 | locus YCL016C, strain dcc1, active compounds read low 0.981 | locus YCL029C, strain bik1, active compounds read low 0.952 | locus YCL069W, strain vba3, active compounds read low 0.99 | locus YCR088W, strain abp1, active compounds read low 0.969 | locus YDL005C, strain med2, active compounds read low 0.989 | locus YDL035C, strain GPR1, active compounds read low 0.956 | locus YDL040C, strain nat1, active compounds read low 0.976 | locus YDL074C, strain BRE1, active compounds read low 0.855 | locus YDL101C, strain DUN1, active compounds read low 0.956 | locus YDL134C, strain PPH21, active compounds read low 0.939 | locus YDL185W, strain tfp1, active compounds read low 0.994 | locus YDL192W, strain arf1, active compounds read low 0.958 | locus YDR001C, strain nth1, active compounds read low 0.977 | locus YDR069C, strain doa4, active compounds read low 0.982 | locus YDR101C, strain arx1, active compounds read low 0.967 | locus YDR137W, strain rgp1, active compounds read low 0.89 | locus YDR150W, strain NUM1, active compounds read low 0.994 | locus YDR159W, strain sac3, active compounds read low 0.892 | locus YDR162C, strain NBP2, active compounds read low 0.945 | locus YDR195W, strain ref2 1.05 | locus YDR297W, strain sur2, active compounds read low 0.976 | locus YDR318W, strain mcm21, active compounds read low 0.931 | locus YDR334W, strain swr1, active compounds read low 0.974 | locus YDR335W, strain msn5, active compounds read low 0.985 | locus YDR388W, active compounds read low 0.954 | locus YDR392W, strain spt3, active compounds read low 0.866 | locus YDR502C, strain sam2, active compounds read low 0.96 | locus YEL003W, strain gim4, active compounds read low 0.963 | locus YEL037C, strain rad23, active compounds read low 0.956 | locus YEL061C, strain CIN8 (second series), active compounds read low 0.959 | locus YEL061C, strain CIN8, active compounds read low 0.986 | locus YER015W, strain faa2, active compounds read low 0.965 | locus YER016W, strain bim1, active compounds read low 0.962 | locus YER110C, active compounds read low 0.968 | locus YER111C, strain swi4, active compounds read low 0.972 | locus YER155C, strain BEM2 (second series), active compounds read low 0.913 | locus YER155C, strain BEM2, active compounds read low 0.99 | locus YER167W, strain BCK2, active compounds read low 0.956 | locus YFR010W, strain ubp6, active compounds read low 0.97 | locus YGL078C, strain dbp3, active compounds read low 0.985 | locus YGL086W, strain mad1, active compounds read low 0.962 | locus YGL167C, strain pmr1, active compounds read low 0.969 | locus YGL173C, strain kem1, active compounds read low 0.966 | locus YGL227W, strain vid30, active compounds read low 0.998 | locus YGL240W, strain doc1, active compounds read low 0.962 | locus YGL248W, strain PDE1, active compounds read low 0.944 | locus YGL253W, strain hxk2, active compounds read low 0.986 | locus YGR078C, strain PAC10, active compounds read low 0.899 | locus YGR135W, strain pre9, active compounds read low 0.92 | locus YGR229C, strain SMI1, active compounds read low 0.91 | locus YGR252W, strain gcn5, active compounds read low 0.776 | locus YHR013C, strain ard1, active compounds read low 0.955 | locus YHR027C, strain rpn1, active compounds read low 0.983 | locus YHR030C, strain SLT2, active compounds read low 0.977 and 0.969 | locus YHR079C, strain IRE1 (second series), active compounds read low 0.954 | locus YHR079C, strain IRE1, active compounds read low 0.939 | locus YHR094C, strain hxt1, active compounds read low 0.977 | locus YHR129C, strain ARP1, active compounds read low 0.978 | locus YHR142W, strain chs7, active compounds read low 0.923 | locus YHR200W, strain rpn10, active compounds read low 0.948 | locus YIL066C, strain RNR3, active compounds read low 0.935 | locus YIL073C, strain SPO22, active compounds read low 0.962 | locus YIL125W, strain kgd1, active compounds read low 0.978 | locus YIR030C, strain dcg1, active compounds read low 0.971 | locus YJL092W, strain hpr5, active compounds read low 0.99 | locus YJL095W, strain BCK1 (second series), active compounds read low 0.968 | locus YJL095W, strain BCK1, active compounds read low 0.882 and 0.963 | locus YJL115W, strain asf1, active compounds read low 0.995 | locus YJL129C, strain trk1, active compounds read low 0.896 | locus YJL134W, strain LCB3, active compounds read low 0.985 | locus YJL154C, strain vps35, active compounds read low 0.973 | locus YJL164C, strain tpk1, active compounds read low 0.973 | locus YJL166W, strain qcr8, active compounds read low 0.967 | locus YJL168C, strain set2, active compounds read low 0.973 | locus YJL187C, strain SWE1 (second series), active compounds read low 0.912 | locus YJR043C, strain POL32, active compounds read low 0.943 | locus YJR066W, strain TOR1, active compounds read low 0.9
